{
  "source": "PubChem BioAssay AID2283312",
  "about": "(EPA ToxCast)",
  "note": "Results filed as inconclusive are left out. Activity calls are given as the source filed them. Rule for the calls: active = hit-call score of the fitted dose curve at least 0.9, where 1 is the maximum; inconclusive = response in the unintended direction; inactive = score below 0.9.",
  "data": [
    {"target": "rat Vasoactive Intestinal Peptide Receptor (VIP), Non-selective Binding, Vipr1 (gene 24875) (UniProt P30083)", "sequence (P30083 whole entry, looked up)": "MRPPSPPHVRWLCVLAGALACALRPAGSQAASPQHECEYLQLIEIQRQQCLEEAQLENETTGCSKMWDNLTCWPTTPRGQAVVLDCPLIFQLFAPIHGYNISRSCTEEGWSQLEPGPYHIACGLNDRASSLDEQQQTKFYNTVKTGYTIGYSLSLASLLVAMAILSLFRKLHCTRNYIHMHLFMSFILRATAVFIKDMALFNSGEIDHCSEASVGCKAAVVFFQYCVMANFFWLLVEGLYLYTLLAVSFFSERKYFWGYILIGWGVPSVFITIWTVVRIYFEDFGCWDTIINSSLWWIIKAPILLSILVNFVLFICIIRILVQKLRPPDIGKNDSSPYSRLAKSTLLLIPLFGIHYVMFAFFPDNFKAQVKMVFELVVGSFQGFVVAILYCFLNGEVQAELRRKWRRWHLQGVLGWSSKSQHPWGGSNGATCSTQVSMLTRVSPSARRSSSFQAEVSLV", "assay": "NVS_GPCR_rVIP_NonSelective: NovaScreen (NVS) G Protein-Coupled Receptor Assay for rat Vasoactive Intestinal Peptide Receptor (VIP), Non-selective Binding", "protocol": "NVS_GPCR_rVIP_NonSelective is a biochemical, single-readout assay that uses extracted gene-proteins from Rat forebrain membranes in a tissue-based cell-free assay. Measurements were taken 1 hour after chemical dosing in a 96-well plate.NVS_GPCR_rVIP_NonSelective is one of one assay component(s) measured or calculated from the NVS_GPCR_rVIP_NonSelective assay. It is designed to make measurements of radioligand binding, a form of binding reporter, as detected with scintillation counting signals by Filter-based radiodetection technology.Data from the assay component NVS_GPCR_rVIP_NonSelective was analyzed into 1 assay endpoint. This assay endpoint, NVS_GPCR_rVIP_NonSelective, was analyzed in the positive analysis fitting direction relative to DMSO as the negative control and baseline of activity. Using a type of binding reporter, loss-of-signal activity can be used to understand changes in the binding as they relate to the gene Vipr1. Furthermore, this assay endpoint can be referred to as a primary readout, because the performed assay has only produced 1 assay endpoint. To generalize the intended target to other relatable targets, this assay endpoint is annotated to the gpcr intended target family, where the subfamily is secretin receptor.\nBinding assays used specific radioligands (tritiated, iodinated) with non-radioactive competitive displacement ligands in agonist or antagonist protocols (as indicated) and various reference compounds and inhibitors to titrate specific binding to receptors and transporters. Most enzyme assays (CYPs, kinases, phosphatases, proteases, HDACs) used recombinant protein and specific substrates (fluorescence mostly, some colorimetric and radioactive) and inhibitors, followed by a biochemical separation of substrate and product. All assays for the biochemical HTS were initially run in duplicate at a single concentration (10 uM for CYP450 assays and 25 uM for all others). Assay-chemical combinations meeting a pre-defined threshold (e.g., 30% inhibition and other criteria defined below) were then run in singleton concentration-response format with maximum concentration of 20 uM for CYPs and 50 uM for all others. Each assay was run with positive and negative controls, and concurrent controls on every plate. The follow-up (secondary) screen tested active chemical-pairs in concentration series, as well as a few additional assays not tested in the primary screen, some selected negative inactives, and several cases re-run in the concentration series for confirmatory purposes.", "values": [
      {"compound": "Oc1ccccc1-c1ccccc1", "outcome": "inactive"},
      {"compound": "CC[C@H](C)[C@H]1O[C@]2(C=C[C@@H]1C)C[C@@H]1C[C@@H](C/C=C(\\C)[C@@H](O[C@H]3C[C@H](OC)[C@@H](O[C@H]4C[C@H](OC)[C@@H](NC)[C@H](C)O4)[C@H](C)O3)[C@@H](C)/C=C/C=C3\\CO[C@@H]4[C@H](O)C(C)=C[C@@H](C(=O)O1)[C@]34O)O2", "outcome": "inactive"},
      {"compound": "Cc1ccc(-c2c(Cl)nc(C#N)n2S(=O)(=O)N(C)C)cc1", "outcome": "inactive"},
      {"compound": "C=C(C)C(=O)[O][Sn]([CH2]CCC)([CH2]CCC)[CH2]CCC", "AC50": "14.9 µM (active)"},
      {"compound": "CCOP(=O)(OCC)Oc1nc(Cl)c(Cl)cc1Cl", "outcome": "inactive"},
      {"compound": "CC(=O)[O][Hg][c]1ccccc1", "outcome": "inactive"},
      {"compound": "CCC[CH2][Sn]([Cl])([CH2]CCC)[CH2]CCC", "AC50": "7.97 µM (active)"},
      {"compound": "COP(=S)(OC)Oc1nc(Cl)c(Cl)cc1Cl", "outcome": "inactive"},
      {"compound": "CC(C)N1C(=O)N(c2ccccc2)CSC1=NC(C)(C)C", "outcome": "inactive"},
      {"compound": "Nc1c(Cl)c(F)nc(OCC(=O)O)c1Cl", "outcome": "inactive"}
    ]}
  ]
}
